TRHR agonist-1: qHTS for Small Molecule Agonists and Allosteric Enhancers of Human TRH Receptor: Primary Screen for Agonists | 360,000 tested, 0.18% active | activation, % at 2 µM | TRHR cells, calcium flux fluo-8, FDSS agonist mode; further: 0% is about no effect
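In this calcium-flux screen, cells bearing human TRHR are dye-loaded with fluo-8, baselined for 10 cycles, then exposed to library compounds; positive kinetic calcium responses during the agonist phase mark hits, with TRH as control.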
TRHR enhancer-1: qHTS for Small Molecule Agonists and Allosteric Enhancers of Human TRH Receptor: Primary Screen for Enhancers | TRHR cells, fluo-8 calcium fluorescence, EC20 TRH enhancement | enhancement, % at 2 µM | Thyrotropin-releasing hormone receptor (Homo sapiens), P34981 | 360,000 tested, 0.66% active; in the data active means enhancement above about 30%; further: 0% is about no effect
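TRHR-expressing cells loaded with fluo-8 calcium dye were read kinetically (ex 480/em 530) during compound addition, then stimulated with an EC20 of TRH (10 nM final). Enhancement of the Gq-mediated intracellular calcium response was scored.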
D1 antagonist: Antagonist of Human D 1 Dopamine Receptor: qHTS; D(1A) dopamine receptor (Homo sapiens), P21728; HEK293 TREx D1 cells, calcium flux, dopamine EC80; stronger effect = lower value; activity change, negative = inhibition, % at 10 µM; 360,000 tested, 3.2% active; in the data active means activity change below about -30%; further: on the % scale 0 is the no-effect control and ±100 the full control effect
Target sequence (P21728 whole entry, looked up): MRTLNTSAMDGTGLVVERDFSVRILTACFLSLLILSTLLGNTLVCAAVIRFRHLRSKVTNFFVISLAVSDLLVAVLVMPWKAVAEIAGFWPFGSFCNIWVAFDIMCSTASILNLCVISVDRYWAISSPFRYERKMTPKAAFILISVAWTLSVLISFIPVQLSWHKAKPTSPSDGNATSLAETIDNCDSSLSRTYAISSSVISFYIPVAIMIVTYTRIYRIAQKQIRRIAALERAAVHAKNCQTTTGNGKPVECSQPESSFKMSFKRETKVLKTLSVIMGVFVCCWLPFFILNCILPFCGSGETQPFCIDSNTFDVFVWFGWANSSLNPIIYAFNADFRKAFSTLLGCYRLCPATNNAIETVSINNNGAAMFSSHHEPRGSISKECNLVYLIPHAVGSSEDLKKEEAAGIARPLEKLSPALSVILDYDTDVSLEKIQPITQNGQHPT
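Tetracycline-induced HEK293 T-REx cells with force-coupled D1 receptor were loaded with a no-wash calcium dye. Compound was added after a 10 s baseline and read kinetically for 180 s; EC80 dopamine was then added and calcium flux followed another 180 s.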
D1 ag: Allosteric Agonists of the Human D1 Dopamine Receptor: qHTS | HEK293 T-REx D1 cells, calcium flux, agonist mode | activation, % at 2 µM | 360,000 tested, 1% active | D(1A) dopamine receptor (Homo sapiens), P21728; further: 0% is about no effect
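Inducible HEK293 T-REx D1 cells, force-coupled to calcium signalling, were plated at 4000 cells/well with tetracycline and held overnight at 30 C. After no-wash calcium dye loading, compound-evoked calcium rise over 180 s flagged agonists.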
D1 PAM: Potentiators of Human D1 Dopamine Receptor: qHTS | HEK293 TREx D1 cells, calcium flux, dopamine EC20 potentiation | potentiation, % at 10 µM | 360,000 tested, 0.036% active | AID 504651, 2011; in the data active means potentiation above about 30%; further: 0% is about no effect
TRHR enhancer-2: qHTS for Small Molecule Agonists and Allosteric Enhancers of Human TRH Receptor: Confirmation Screen for Enhancers; activity change, negative = inhibition, % at 46.1 µM; 970 tested, under 10 active; TRH receptor cell assay, enhancer confirmation qHTS; shares compounds with TRHR enhancer-1; active means well fitted curve in the direction sought with a large enough effect; inconclusive means small, poorly fitted or top-dose-only effect, or another doubt; inactive means no such curve, though single readings can be large; an effect the other way counts as inactive or inconclusive;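 further: compound effect scored on response to added TRH at EC20 of 10 nM; 0% is about no effect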
TRHR agonist-2: qHTS for Small Molecule Agonists and Allosteric Enhancers of Human TRH Receptor: Confirmation Screen for Agonists | shares compounds with TRHR enhancer-1 | TRHR-expressing cells, agonist activation read-out | Potency, µM (series often up to 46.1 µM), inactives show at the highest dose activation, most hits filed as activators | 970 tested, 8% active | AID 493078, 2011; active means well fitted curve in the direction sought with a large enough effect; inconclusive means small, poorly fitted or top-dose-only effect, or another doubt; inactive means no such curve, though single readings can be large; an effect the other way counts as inactive or inconclusive; further: potency means the concentration at half of the fitted maximal effect; 0% is about no effect; nearly all actives have a fitted effect of over 75% in size
* = called active by the depositor; ? = inconclusive; nt = no result shown. An excerpt weighted towards active compounds, which were near 4.6% of everything screened. Unless noted, no stated cut-off is given here; in the data, active means activation above about 30%; inactive means the rest.

SMILES	TRHR agonist-1	TRHR enhancer-1	D1 antagonist	D1 ag	D1 PAM	TRHR enhancer-2	TRHR agonist-2
CCCCCC1CC(=O)N(Cc2ccccc2)C(=O)N1 (stereo unspecified)	-0.7	68.6*	9.2	0.5	-4.5	-4.2	0.3%
COc1cc(/C=C2/SC(=S)N(CC(=O)NC(C)(C)C)C2=O)cc(OC)c1OC	1.6	28.1	-4.4	4.6	-4.8	nt	nt
CCN(CC)S(=O)(=O)c1ccc(C(=O)N(c2ccc(C)cc2)C2C=CS(=O)(=O)C2)cc1 (stereo unspecified)	-1.3	41.7*	33.0	4.0	3.9	-7.4	-0.7%
CC(C)C1C(=O)Nc2ccc(S(=O)(=O)NCCc3ccc(Cl)cc3)cc21 (stereo unspecified)	0.7	24.3	-4.0	4.3	6.2	nt	nt
CC(=O)Nc1cc2c(nc1C)nc(C)n2Cc1ccc(Br)cc1	1.1	45.8*	-1.1	4.1	1.9	-2.3	-0.7%
COc1ccc(-n2ncc(C(=O)NCc3ccc4c(c3)OCO4)c2C2CCN(C(=O)OC(C)(C)C)CC2)cc1	1.2	1.7	11.8	8.0	1.6	nt	nt
CCN(CC)C(=O)c1sc2nc(-c3cccs3)cc(-c3ccc(Cl)cc3)c2c1N	28.1	-0.1	-21.4	54.5*	12.1	-2.0	18.4µM*
COCCOc1cc2ncnc(N3CCC(C(=O)O)CC3)c2cc1OCCOC	-1.7	42.6*	3.2	2.1	5.7	2.9	-0.6%
Cc1ccc2c(NC(=O)c3ccco3)cccc2n1	-0.2	41.8*	-4.1	0.7	6.3	-0.7	-0.5%
CCN(CC)C(=O)C1c2ccccc2Oc2ccccc21	2.6	46.4*	-0.6	32.0*	3.0	-7.9	1.3%
CCN1CCCC(NC(=O)c2cc([N+](=O)[O-])ccc2OC)C1 (stereo unspecified)	0.5	42.4*	2.8	5.3	5.8	-2.6	-0.6%
N#Cc1ccc2c(c1)C[C@]1(CCCCN3C(=O)c4ccccc4C3=O)Oc3c(c(=O)oc4ccc(F)cc34)C2O1	0.6	6.6	-13.3	0.6	-6.4	nt	nt
Cc1ccc(C(=O)CN2C(=O)NC3(CCc4ccccc43)C2=O)s1 (stereo unspecified)	-0.5	57.6*	14.3	-0.7	-1.0	-1.5	-0.7%
CCOc1ccc(C(=O)Nc2ccc(C(=O)OCc3cc(=O)n4c(C)csc4n3)cc2)cc1	2.0	-4.5	-17.0	13.6	-0.1	nt	nt
Cc1ccccc1Nc1c(-c2ccccn2)nc2ccccn12	-0.3	11.8	-2.3	2.9	0.2	nt	nt
Cc1cccc(-n2c(N)cc(=O)nc2SCC(=O)Nc2ccccc2)c1	0.7	45.2*	10.3	3.2	8.5	-5.2	?
Nc1nc(SCc2c(Cl)cccc2Cl)n[nH]1	-0.6	44.9*	-23.3	-0.3	-9.4	1.0	3.7%
Cc1ccc2oc(-c3cccc(NC(=O)c4sc5c([N+](=O)[O-])cccc5c4Cl)c3)nc2c1	-4.0	3.4	4.8	0.3	0.5	nt	nt
NC(=O)COC(=O)c1c2c(nc3ccccc13)CCCCC2	-0.1	49.3*	-16.7	1.4	-2.9	-0.3	5.8%
Cc1cccc(NC(=O)COc2ccc(Br)cc2/C=N/O)c1	-1.0	42.6*	2.9	8.6	-5.9	-7.1	2.3%
CCCCNC(=O)c1cc(-c2ccc(F)cc2)on1	-0.4	41.0*	-5.0	1.4	-2.8	-2.3	5.8%
N#Cc1ccc(C(=O)NCC(=O)OC(C(=O)Nc2cc(C(F)(F)F)ccc2Cl)c2ccccc2)cc1 (stereo unspecified)	1.4	-3.0	13.6	7.7	-1.9	nt	nt
Cc1cc(-n2c(SCc3ccccc3F)nc3n[nH]c(C)c3c2=N)ccc1Cl	0.9	54.0*	-3.3	0.4	-6.4	-11.5	0.8%
O=C(CCNS(=O)(=O)c1cccs1)NCc1ccccc1	0.3	6.9	-3.2	1.0	-5.4	nt	nt
COc1ccc(OC)c(CNC(=O)C2CCN(S(=O)(=O)c3cn(C)cn3)CC2)c1	-1.8	1.2	-3.6	-0.5	0.6	nt	nt
SMILES	TRHR agonist-1	TRHR enhancer-1	D1 antagonist	D1 ag	D1 PAM	TRHR enhancer-2	TRHR agonist-2
COc1ccc(/C=N/n2c(-c3ccccc3)n[nH]c2=S)cc1	0.0	48.9*	-0.7	1.4	-6.8	8.1	5.5%
CCOC(=O)Cc1nnc(NC(=O)COc2ccc(C)cc2)s1	0.9	41.1*	-17.9	16.7	-3.7	?	2.4%
Cc1cccc2c1-c1sc(C(=O)N3CCN(c4ccc(F)cc4)CC3)cc1CO2	-0.2	0.3	10.1	1.3	-1.7	nt	nt
COc1ccc(OC)c(/C=C/c2nc3ccccc3[nH]c2=O)c1	26.4	-3.8	-2.2	61.6*	-0.8	4.9	18.4µM*
CC(C)=CCc1c(O)ccc(C(=O)Cc2ccccc2)c1O	2.5	67.4*	-22.2	13.3	0.5	0.4	?
CN1/C(=C\C(=O)COC(=O)c2ccc(O)c(O)c2)C(C)(C)c2ccccc21	-0.5	12.8	-26.2	19.1	-12.8	nt	nt
COc1ccc(C2=CC(=O)N(Nc3ccccc3)C2=O)cc1	1.8	2.2	18.8	5.3	-5.1	nt	nt
COc1cc(Cl)c(C)cc1N1C(=O)CN(Cc2ccccc2)C1=S	90.6*	-5.9	-10.3	4.5	-9.2	-3.8	-0.5%
Cc1c(C2(O)C(=O)Nc3ccc(F)cc32)c(=O)n(-c2ccccc2)n1C (stereo unspecified)	0.3	49.7*	4.0	2.7	-1.2	-0.3	-0.6%
Cc1ccc(NCc2ccccc2OCc2ccccc2F)cc1	-1.2	3.7	6.4	3.8	-2.1	nt	nt
COCCNC(=S)N(CCc1c(C)[nH]c2ccc(Cl)cc12)Cc1cccnc1	1.6	-11.5	5.6	9.1	-4.3	nt	nt
C=CCN(CC=C)Cc1c(C)[nH]c2c(C)c(C)ccc2c1=O	-1.2	44.5*	1.7	1.9	-6.3	-3.7	-0.7%
COC(=O)/C(C#N)=C1/C=Cc2ccccc2N1	-0.3	54.5*	-0.5	-1.8	-0.3	-7.0	?
Cc1cn2c(=O)cc(COC(=O)c3cccc(NC(=O)C(C)Oc4ccccc4)c3)nc2s1 (stereo unspecified)	-0.2	2.7	1.3	2.5	0.1	nt	nt
Nc1ccc(NC(=O)CCN2CCOCC2)cc1	-2.8	9.3	4.3	2.4	4.4	nt	nt
CC(=Nc1cccc(O)c1)c1sc2ccccc2c1O	29.1	14.0	-28.2	67.8*	-6.8	-2.5	?

Screening results (PubChem)
